Measured values from the supplement of paper PMC4466140.

Experiments:
Assay in all cases: SPOT peptide array binding signal intensity (averaged, normalized) (arbitrary units (background-subtracted, floor 0; scale differs between SH3 domains)); higher = stronger binding of the SH3 domain to the peptide
AgAbp1 = target: AgAbp1
Method in brief: (§1)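 Binding signal is given in arbitrary units that differ between domains and is the normalized, background-subtracted spot intensity averaged across replicates. Each GST-SH3 fusion from one of four yeast species was made in E. coli BL21(DE3), purified on glutathione Sepharose and incubated at 10 μg/ml overnight at 4°C on cellulose-bound synthetic 15-mer peptides in which cysteines were replaced by serines. Detection used anti-GST antibody, an HRP anti-mouse secondary and luminol, followed by imaging and Genespotter quantification.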

AgBbc1 = target: AgBbc1
Method in brief: as §1

AgBem1-D1 = target: AgBem1-D1
Method in brief: as §1

AgBzz1-D1 = target: AgBzz1-D1
Method in brief: as §1

AgBzz1-D2 = target: AgBzz1-D2
Method in brief: as §1

AgCyk3 = target: AgCyk3
Method in brief: as §1

AgFus1 = target: AgFus1
Method in brief: as §1

AgHof1 = target: AgHof1
Method in brief: as §1

AgHse1 = target: AgHse1
Method in brief: as §1

AgLsb1 = target: AgLsb1
Method in brief: as §1

AgLsb4 = target: AgLsb4
Method in brief: as §1

AgMyo5 = target: AgMyo5
Method in brief: as §1

AgNbp2 = target: AgNbp2
Method in brief: as §1

AgRvs167 = target: AgRvs167
Method in brief: as §1

AgSho1 = target: AgSho1
Method in brief: as §1

AgSla1-D1-D2 = target: AgSla1-D1-D2
Method in brief: as §1

AgSla1-D3 = target: AgSla1-D3
Method in brief: as §1

CaAbp1-D1 = target: CaAbp1-D1
Method in brief: as §1

CaAbp1-D2 = target: CaAbp1-D2
Method in brief: as §1

CaBbc1 = target: CaBbc1
Method in brief: as §1

CaBem1-D1 = target: CaBem1-D1
Method in brief: as §1

CaBzz1-D1 = target: CaBzz1-D1
Method in brief: as §1

CaBzz1-D2 = target: CaBzz1-D2
Method in brief: as §1

CaCyk3 = target: CaCyk3
Method in brief: as §1

CaFus1 = target: CaFus1
Method in brief: as §1

CaHof1 = target: CaHof1
Method in brief: as §1

CaHse1 = target: CaHse1
Method in brief: as §1

CaLsb1 = target: CaLsb1
Method in brief: as §1

CaLsb4 = target: CaLsb4
Method in brief: as §1

CaMyo5 = target: CaMyo5
Method in brief: as §1

CaNbp2 = target: CaNbp2
Method in brief: as §1

CaRvs167 = target: CaRvs167
Method in brief: as §1

CaRvs167-3 = target: CaRvs167-3
Method in brief: as §1

CaSho1 = target: CaSho1
Method in brief: as §1

CaSla1-D1-D2 = target: CaSla1-D1-D2
Method in brief: as §1

CaSla1-D3 = target: CaSla1-D3
Method in brief: as §1

ScAbp1 = target: ScAbp1
Method in brief: as §1

ScBbc1 = target: ScBbc1
Method in brief: as §1

ScBem1-D1 = target: ScBem1-D1
Method in brief: as §1

ScBzz1-D1 = target: ScBzz1-D1
Method in brief: as §1

ScBzz1-D2 = target: ScBzz1-D2
Method in brief: as §1

ScCyk3 = target: ScCyk3
Method in brief: as §1

ScFus1 = target: ScFus1
Method in brief: as §1

ScHof1 = target: ScHof1
Method in brief: as §1

ScHse1 = target: ScHse1
Method in brief: as §1

ScLsb1 = target: ScLsb1
Method in brief: as §1

ScLsb2 = target: ScLsb2
Method in brief: as §1

ScLsb3 = target: ScLsb3
Method in brief: as §1

ScLsb4 = target: ScLsb4
Method in brief: as §1

ScMyo3 = target: ScMyo3
Method in brief: as §1

ScMyo5 = target: ScMyo5
Method in brief: as §1

ScNbp2 = target: ScNbp2
Method in brief: as §1

ScPex13 = target: ScPex13
Method in brief: as §1

ScRvs167 = target: ScRvs167
Method in brief: as §1

ScSho1 = target: ScSho1
Method in brief: as §1

ScSla1-D1-D2 = target: ScSla1-D1-D2
Method in brief: as §1

ScSla1-D3 = target: ScSla1-D3
Method in brief: as §1

SpAbp1-D1 = target: SpAbp1-D1
Method in brief: as §1

SpBbc1 = target: SpBbc1
Method in brief: as §1

SpBzz1-D1 = target: SpBzz1-D1
Method in brief: as §1

SpBzz1-D2 = target: SpBzz1-D2
Method in brief: as §1

SpCyk3 = target: SpCyk3
Method in brief: as §1

SpHof1 = target: SpHof1
Method in brief: as §1

SpHof1-2 = target: SpHof1-2
Method in brief: as §1

SpHof1-3 = target: SpHof1-3
Method in brief: as §1

SpHse1 = target: SpHse1
Method in brief: as §1

SpLsb1 = target: SpLsb1
Method in brief: as §1

SpLsb4 = target: SpLsb4
Method in brief: as §1

SpMyo1 = target: SpMyo1
Method in brief: as §1

SpNbp2 = target: SpNbp2
Method in brief: as §1

SpPex13 = target: SpPex13
Method in brief: as §1

SpRvs167 = target: SpRvs167
Method in brief: as §1

SpSla1-D1-D2 = target: SpSla1-D1-D2
Method in brief: as §1

SpSla1-D3 = target: SpSla1-D3
Method in brief: as §1

PPLPRAPPVPPATFE
SPOT peptide array binding signal intensity (AgAbp1): 16 | SPOT peptide array binding signal intensity (AgBbc1): 0.5 | SPOT peptide array binding signal intensity (AgBem1-D1): 40.5 | SPOT peptide array binding signal intensity (AgBzz1-D1): 18 | SPOT peptide array binding signal intensity (AgBzz1-D2): ≤ 0 | SPOT peptide array binding signal intensity (AgCyk3): 0.5 | SPOT peptide array binding signal intensity (AgFus1): ≤ 0 | SPOT peptide array binding signal intensity (AgHof1): 43.2 | SPOT peptide array binding signal intensity (AgHse1): 15 | SPOT peptide array binding signal intensity (AgLsb1): 17.2 | SPOT peptide array binding signal intensity (AgLsb4): ≤ 0 | SPOT peptide array binding signal intensity (AgMyo5): 434 | SPOT peptide array binding signal intensity (AgNbp2): 107 | SPOT peptide array binding signal intensity (AgRvs167): ≤ 0 | SPOT peptide array binding signal intensity (AgSho1): 6 | SPOT peptide array binding signal intensity (AgSla1-D1-D2): 5 | SPOT peptide array binding signal intensity (AgSla1-D3): ≤ 0 | SPOT peptide array binding signal intensity (CaAbp1-D1): 21.5 | SPOT peptide array binding signal intensity (CaAbp1-D2): 20 | SPOT peptide array binding signal intensity (CaBbc1): 79.2 | SPOT peptide array binding signal intensity (CaBem1-D1): 23 | SPOT peptide array binding signal intensity (CaBzz1-D1): 243 | SPOT peptide array binding signal intensity (CaBzz1-D2): 39.5 | SPOT peptide array binding signal intensity (CaCyk3): 1.5 | SPOT peptide array binding signal intensity (CaFus1): 47 | SPOT peptide array binding signal intensity (CaHof1): 1.5 | SPOT peptide array binding signal intensity (CaHse1): ≤ 0 | SPOT peptide array binding signal intensity (CaLsb1): ≤ 0 | SPOT peptide array binding signal intensity (CaLsb4): ≤ 0 | SPOT peptide array binding signal intensity (CaMyo5): 104 | SPOT peptide array binding signal intensity (CaNbp2): 1100 | SPOT peptide array binding signal intensity (CaRvs167): ≤ 0 | SPOT peptide array binding signal intensity (CaRvs167-3): ≤ 0 | SPOT peptide array binding signal intensity (CaSho1): 14 | SPOT peptide array binding signal intensity (CaSla1-D1-D2): 2 | SPOT peptide array binding signal intensity (CaSla1-D3): 1 | SPOT peptide array binding signal intensity (ScAbp1): 4.5 | SPOT peptide array binding signal intensity (ScBbc1): ≤ 0 | SPOT peptide array binding signal intensity (ScBem1-D1): ≤ 0 | SPOT peptide array binding signal intensity (ScBzz1-D1): 4.5 | SPOT peptide array binding signal intensity (ScBzz1-D2): ≤ 0 | SPOT peptide array binding signal intensity (ScCyk3): ≤ 0 | SPOT peptide array binding signal intensity (ScFus1): 11 | SPOT peptide array binding signal intensity (ScHof1): 241 | SPOT peptide array binding signal intensity (ScHse1): ≤ 0 | SPOT peptide array binding signal intensity (ScLsb1): 1 | SPOT peptide array binding signal intensity (ScLsb2): 11 | SPOT peptide array binding signal intensity (ScLsb3): 84 | SPOT peptide array binding signal intensity (ScLsb4): ≤ 0 | SPOT peptide array binding signal intensity (ScMyo3): 1100 | SPOT peptide array binding signal intensity (ScMyo5): 463 | SPOT peptide array binding signal intensity (ScNbp2): 200 | SPOT peptide array binding signal intensity (ScPex13): 95 | SPOT peptide array binding signal intensity (ScRvs167): 33.5 | SPOT peptide array binding signal intensity (ScSho1): 81 | SPOT peptide array binding signal intensity (ScSla1-D1-D2): ≤ 0 | SPOT peptide array binding signal intensity (ScSla1-D3): ≤ 0 | SPOT peptide array binding signal intensity (SpAbp1-D1): 7 | SPOT peptide array binding signal intensity (SpBbc1): 1 | SPOT peptide array binding signal intensity (SpBzz1-D1): 566 | SPOT peptide array binding signal intensity (SpBzz1-D2): 23.2 | SPOT peptide array binding signal intensity (SpCyk3): ≤ 0 | SPOT peptide array binding signal intensity (SpHof1): 1 | SPOT peptide array binding signal intensity (SpHof1-2): 707 | SPOT peptide array binding signal intensity (SpHof1-3): 125 | SPOT peptide array binding signal intensity (SpHse1): 30.8 | SPOT peptide array binding signal intensity (SpLsb1): 1.75 | SPOT peptide array binding signal intensity (SpLsb4): ≤ 0 | SPOT peptide array binding signal intensity (SpMyo1): 422 | SPOT peptide array binding signal intensity (SpNbp2): 17 | SPOT peptide array binding signal intensity (SpPex13): ≤ 0 | SPOT peptide array binding signal intensity (SpRvs167): 88 | SPOT peptide array binding signal intensity (SpSla1-D1-D2): 3 | SPOT peptide array binding signal intensity (SpSla1-D3): ≤ 0

QTMRQAPKRPDADVA
SPOT peptide array binding signal intensity (SpBzz1-D2): 512 | SPOT peptide array binding signal intensity (SpCyk3): 3 | SPOT peptide array binding signal intensity (SpHof1): 51.5 | SPOT peptide array binding signal intensity (SpHof1-2): 27.5 | SPOT peptide array binding signal intensity (SpHof1-3): 32.8 | SPOT peptide array binding signal intensity (SpHse1): 240 | SPOT peptide array binding signal intensity (SpLsb1): 34 | SPOT peptide array binding signal intensity (SpLsb4): 990 | SPOT peptide array binding signal intensity (SpMyo1): 229 | SPOT peptide array binding signal intensity (SpNbp2): 847 | SPOT peptide array binding signal intensity (SpPex13): 35 | SPOT peptide array binding signal intensity (SpRvs167): 188 | SPOT peptide array binding signal intensity (SpSla1-D1-D2): 11 | SPOT peptide array binding signal intensity (SpSla1-D3): 491

SRYRRPLTLLLLKPF
SPOT peptide array binding signal intensity (AgAbp1): 16 | SPOT peptide array binding signal intensity (AgBbc1): 6 | SPOT peptide array binding signal intensity (AgBem1-D1): 0.5 | SPOT peptide array binding signal intensity (AgBzz1-D1): 23 | SPOT peptide array binding signal intensity (AgBzz1-D2): 17 | SPOT peptide array binding signal intensity (AgCyk3): 1 | SPOT peptide array binding signal intensity (AgFus1): 965 | SPOT peptide array binding signal intensity (AgHof1): 13.8 | SPOT peptide array binding signal intensity (AgHse1): 1270 | SPOT peptide array binding signal intensity (AgLsb1): ≤ 0 | SPOT peptide array binding signal intensity (AgLsb4): 270 | SPOT peptide array binding signal intensity (AgMyo5): 0.5 | SPOT peptide array binding signal intensity (AgNbp2): 97.5 | SPOT peptide array binding signal intensity (AgRvs167): 5.17 | SPOT peptide array binding signal intensity (AgSho1): 334 | SPOT peptide array binding signal intensity (AgSla1-D1-D2): 40 | SPOT peptide array binding signal intensity (AgSla1-D3): 4 | SPOT peptide array binding signal intensity (CaAbp1-D1): 155 | SPOT peptide array binding signal intensity (CaAbp1-D2): 128 | SPOT peptide array binding signal intensity (CaBbc1): 38 | SPOT peptide array binding signal intensity (CaBem1-D1): 8.5 | SPOT peptide array binding signal intensity (CaBzz1-D1): 26.5 | SPOT peptide array binding signal intensity (CaBzz1-D2): 14.2 | SPOT peptide array binding signal intensity (CaCyk3): 9 | SPOT peptide array binding signal intensity (CaFus1): 1410 | SPOT peptide array binding signal intensity (CaHof1): 0.5 | SPOT peptide array binding signal intensity (CaHse1): 80.8 | SPOT peptide array binding signal intensity (CaLsb1): 2.5 | SPOT peptide array binding signal intensity (CaLsb4): 37 | SPOT peptide array binding signal intensity (CaMyo5): ≤ 0
